Source: PubChem BioAssay (NCATS)
Where “and” joins values, the source holds several entries; their conditions need not be identical. Equal entries are not always repeated. Inconclusive results are not listed. Calls of active or inactive are those of the source. Unless noted, calls follow the shape of the dose curve; as a rule, active = well fitted curve in the direction sought with a large enough effect; inconclusive = small, poorly fitted or top-dose-only effect, or another doubt; inactive = no such curve, though single readings can be large; an effect the other way counts as inactive or inconclusive.

How the values were obtained:
[1] = Cell Viability - HepG2 (AID 433; calls by dose curve;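 also: potency is read from the fitted curve at half-maximal effect; potency for ATP loss meaning cytotoxicity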); conditions: qHTS
Method in brief: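 Cytotoxicity is scored as loss of intracellular ATP in HepG2 cells exposed to compounds for 40 h. Concentration-response curves, normalized to DMSO and 100 uM tamoxifen, give AC50 values.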

[2] = Cell Viability - Mesenchymal (AID 546); conditions: mesenchymal cells viability, qHTS; activity change, negative = cytotoxicity: at 91.7 µM (top of the series);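 also: cells exposed to compound for 40 hours before reading; 0% = DMSO only and -100% = 100 µM tamoxifen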
Method in brief: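 Normal human renal glomerulus-derived kidney mesenchymal cells, 1000 per well in complete medium, were treated with compounds for 40 hr at 37 °C. Viability was read as intracellular ATP by CellTiter-Glo luminescence; AC50 values came from Hill-equation fits of qHTS concentration-response data.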

[3] = Cell Viability - LYMP1-003 - Assay at 40 hr (AID 964); conditions: LYMP1-003 lymphoblastoid viability; series mostly up to 92.2 µM; also: nearly all actives have a fitted effect of over 60% in size; also: potency is read from the fitted curve at half-maximal effect
Method in brief: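 LYMP1-003 human lymphoblastoid cells, 2500/well, preincubated 5 h at 37 C, then treated with compound for 40 h at 37 C. Intracellular ATP read by CellTiter-Glo luminescence after 30 min at room temperature; AC50 from Hill-equation fits.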

[4] = Cell Viability - LYMP2-013 (AID 970); conditions: LYMP2-013 lymphoblastoid cells viability; series mostly up to 92.2 µM; also: nearly all actives have a fitted effect of over 55% in size; also: potency is read from the fitted curve at half-maximal effect
Method in brief: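 Human lymphoblastoid LYMP2-013 cells, 2500/well, treated 24 h at 37 C in complete medium; viability as intracellular ATP by CellTiter-Glo luminescence after 30 min. AC50 from Hill fits of qHTS concentration-response.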

[5] = Cell Viability - LYMP2-017 (AID 972); conditions: LYMP2-017 lymphoblastoid cell viability; series mostly up to 92.2 µM; also: nearly all actives have a fitted effect of over 55% in size; also: potency is read from the fitted curve at half-maximal effect; as to activity change, negative = cytotoxicity: % is scaled to controls: 0 for no effect and ±100 for the full control effect
Method in brief: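 LYMP2-017 human lymphoblastoid cells (2500/well) settled 5 hr at 37 C, then exposed to compound 24 hr at 37 C in complete medium. Viability taken as intracellular ATP by CellTiter-Glo luminescence after 30 min at RT; AC50 from Hill fits.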

[6] = Cell Viability - LYMP2-021 (AID 974); conditions: LYMP2-021 lymphoblastoid cells viability; series mostly up to 92.2 µM;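 also: compound exposure lasts 24 hours at 37 °C; nearly all actives have a fitted effect of over 55% in size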; also: potency is read from the fitted curve at half-maximal effect; as to activity change, negative = cytotoxicity: % is scaled to controls: 0 for no effect and ±100 for the full control effect
Method in brief: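 Human lymphoblastoid LYMP2-021 cells, 2500/well in complete medium, treated 24 hours at 37 C. Intracellular ATP by CellTiter-Glo luminescence (30 min, RT); AC50 from Hill fits of concentration-response.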

[7] = Cell Viability - LYMP2-023 (AID 975); conditions: LYMP2-023 lymphoblastoid cell viability; series mostly up to 92.2 µM; also: nearly all actives have a fitted effect of over 55% in size; also: potency is read from the fitted curve at half-maximal effect;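 as to activity change, negative = cytotoxicity: cellular ATP measured by luciferase luminescence as viability proxy; plate controls were DMSO only for no effect and 92 µM tetraoctylammonium bromide control for full effect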
Method in brief: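 LYMP2-023 human lymphoblastoid cells, 2500/well, preincubated 5 hr at 37 C, then compound-treated 24 hr at 37 C in complete medium. CellTiter-Glo luminescence (ATP) after 30 min at room temperature; AC50 from Hill-equation fits; tetraoctylammonium bromide positive control.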

[8] = Cell Viability - LYMP2-025 (AID 976); conditions: LYMP2-025 lymphoblastoid cell viability; series mostly up to 92.2 µM; also: potency is read from the fitted curve at half-maximal effect;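 as to activity change, negative = cytotoxicity: plate controls were DMSO only for no effect and tetraoctylammonium bromide control for full effect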
Method in brief: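 Human lymphoblastoid LYMP2-025 cells, 2500/well, exposed 24 h at 37 C in complete medium in 1536-well qHTS. Viability as cellular ATP by CellTiter-Glo luminescence; AC50 from Hill fits of concentration-response data.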

[9] = Cell Viability - LYMP2-002 (AID 977); conditions: LYMP2-002 lymphoblastoid cell viability, qHTS; series mostly up to 92.2 µM; also: potency is read from the fitted curve at half-maximal effect
Method in brief: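 Luminescent ATP readout (CellTiter-Glo, 30 min room temperature) after 24 h compound exposure at 37 C of a human lymphoblastoid line, 2500 cells/well. AC50 values derived by standard Hill fitting of qHTS concentration-response data.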

[10] = Cell Viability - LYMP2-012 (AID 982); conditions: LYMP2-012 lymphoblastoid cell viability qHTS; series mostly up to 92.2 µM; also: potency is read from the fitted curve at half-maximal effect;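 as to activity change, negative = cytotoxicity: 0% = DMSO only and full loss = 92 µM tetraoctylammonium bromide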
[11] = Cell Viability - LYMP2-014 (AID 983); conditions: LYMP2-014 lymphoblastoid cells, viability qHTS; series mostly up to 92.2 µM; also: nearly all actives have a fitted effect of over 50% in size; also: potency is read from the fitted curve at half-maximal effect;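 as to activity change, negative = cytotoxicity: plate controls were DMSO only for no effect and 92 µM tetraoctylammonium bromide for full effect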
Method in brief: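 LYMP2-014 human lymphoblastoid cells, 2500/well, treated 24 h at 37 C in complete medium; viability by CellTiter-Glo ATP luminescence after 30 min at room temperature. AC50 from Hill fits of qHTS concentration-response; tetraoctylammonium bromide positive control.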

[12] = Cell Viability - LYMP2-016 (AID 984); conditions: LYMP2-016 lymphoblastoid cell viability, qHTS; series mostly up to 92.2 µM; also: nearly all actives have a fitted effect of over 55% in size; also: potency is read from the fitted curve at half-maximal effect; as to activity change, negative = cytotoxicity: % is scaled to controls: 0 for no effect and ±100 for the full control effect
Method in brief: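 Acute toxicity in a Coriell human lymphoblastoid line is scored as loss of intracellular ATP over 24 h of treatment in complete medium. CellTiter-Glo signal is fitted across concentrations with the Hill equation to give AC50.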

[13] = Cell Viability - LYMP2-018 (AID 985); conditions: LYMP2-018 lymphoblastoid cells, viability (qHTS); series mostly up to 92.2 µM;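 also: compound exposure lasted 24 hr at 37 °C; nearly all actives have a fitted effect of over 50% in size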; also: potency is read from the fitted curve at half-maximal effect;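 as to activity change, negative = cytotoxicity: plate controls were DMSO only for no effect and tetraoctylammonium bromide at 92 µM for full effect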
Method in brief: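 Human lymphoblastoid LYMP2-018 cells, 2500/well, settled 5 hr at 37 C then exposed to compound 24 hr at 37 C; intracellular ATP measured by CellTiter-Glo luminescence. AC50 from Hill-equation concentration-response fits.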

[14] = Cell Viability - LYMP2-020 (AID 986); conditions: series mostly up to 92.2 µM; also: nearly all actives have a fitted effect of over 55% in size; also: potency is read from the fitted curve at half-maximal effect
Method in brief: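 Human lymphoblastoid LYMP2-020 cells (2500/well) preincubated 5 h at 37 C, then treated 24 h at 37 C. Viability measured as intracellular ATP by CellTiter-Glo luminescence after 30 min at room temperature; AC50 from Hill fits.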

[15] = Cell Viability - LYMP2-022 (AID 987); conditions: LYMP2-022 lymphoblastoid cell viability; series mostly up to 92.2 µM; also: nearly all actives have a fitted effect of over 55% in size; also: potency is read from the fitted curve at half-maximal effect
Method in brief: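 LYMP2-022 lymphoblastoid cells (2500/well, complete medium) were treated with compounds for 24 hours at 37 C; intracellular ATP was then read by CellTiter-Glo luminescence after 30 min at room temperature. AC50 values were derived from Hill-equation fits.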

[16] = Cell Viability - LYMP2-024 (AID 988); conditions: LYMP2-024 lymphoblastoid cell viability; series mostly up to 92.2 µM; also: nearly all actives have a fitted effect of over 60% in size; also: potency is read from the fitted curve at half-maximal effect;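 as to activity change, negative = cytotoxicity: plate controls were DMSO only for no effect and 92 µM tetraoctylammonium bromide for full effect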
Method in brief: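 Human lymphoblastoid LYMP2-024 cells (2500/well) rested 5 hr, then treated with compound for 24 hr at 37 C in complete medium. Viability was measured as intracellular ATP by CellTiter-Glo luminescence. AC50 values came from Hill-equation fits.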

[17] = Cell Viability - LYMP1-002 - Assay at 40 hr (AID 994); conditions: LYMP1-002 lymphoblastoid cell viability; series mostly up to 92.2 µM; also: nearly all actives have a fitted effect of over 60% in size; also: potency is read from the fitted curve at half-maximal effect
Method in brief: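 LYMP1-002 human lymphoblastoid cells (2500/well, complete medium) were treated with compounds for 40 hr at 37 C. Intracellular ATP was measured by CellTiter-Glo luminescence, and AC50 values came from Hill-equation fits of concentration-response data; tetraoctylammonium bromide was the positive control.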

[18] = qHTS assay for small molecule antagonists of retinoid X receptor alpha signaling (AID 588546; active = well fitted inhibition curve with a large enough effect in the signal ratio, with a control signal flat, not every such curve was filed as active; the % refers to the signal ratio;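 also: cells stimulated with 9-cis-retinoic acid as agonist; % is scaled to controls: 0 for no effect and ±100 for the full control effect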); conditions: HEK293T RXRa-UAS-bla, beta-lactamase ratio, antagonist mode; measured here: W530 green channel, cytotoxicity proxy
Method in brief: (§1)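 Beta-lactamase reporter inhibition, read as CCF4 fluorescence ratio (ex 405, em 460/530 nm) after 2 h at RT. HEK293T UAS-bla cells, 2500/well, were stimulated with 9-cis-RA at 500 or 100 nM final alongside test compound for 18 h at 37 C.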

[19] = target: Retinoic acid receptor RXR-alpha (Homo sapiens) (UniProt P19793); assay: as above; conditions: HEK293T RXRa-UAS-bla, beta-lactamase ratio, antagonist mode
Method in brief: as §1

[20] = qHTS assay for environmental chemicals that activate the Aryl hydrocarbon Receptor (AhR) signaling pathway (AID 651777); conditions: 1A2-DRE human hepatoma cells, luciferase, 24 h; activation: stronger effect = higher value; also: % of control where 0% means no effect; nearly all actives have a fitted effect of over 15% in size
Method in brief: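 Human hepatoma 1A2-DRE cells stably carrying a DRE/CYP1A2 promoter–luciferase reporter, 1,200 cells/well, exposed to compound 24 hr at 37 C. Luciferase read by One-Glo luminescence after 30 min at room temperature; increased signal marks AhR activation.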

Retinoic acid receptor RXR-alpha (Homo sapiens), sequence (P19793 whole entry, looked up): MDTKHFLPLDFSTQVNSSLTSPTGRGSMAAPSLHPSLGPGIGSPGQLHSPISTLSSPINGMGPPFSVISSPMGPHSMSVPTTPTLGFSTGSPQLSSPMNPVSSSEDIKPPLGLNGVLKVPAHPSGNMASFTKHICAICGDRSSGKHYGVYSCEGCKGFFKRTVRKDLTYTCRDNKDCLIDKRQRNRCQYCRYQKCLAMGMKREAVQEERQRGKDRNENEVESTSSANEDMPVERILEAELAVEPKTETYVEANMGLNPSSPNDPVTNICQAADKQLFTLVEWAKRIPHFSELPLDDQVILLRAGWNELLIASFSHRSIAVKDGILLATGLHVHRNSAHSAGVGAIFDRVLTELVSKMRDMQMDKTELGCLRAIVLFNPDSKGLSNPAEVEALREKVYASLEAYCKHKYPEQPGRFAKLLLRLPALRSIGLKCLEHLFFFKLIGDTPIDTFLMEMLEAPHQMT

Cc1c(N)cccc1Cl
inactive: Potency [1] > 92 µM | Potency [2] | Potency [3] | Potency [4] | Potency [5] | Potency [6] | Potency [7] | Potency [8] | Potency [9] | Potency [10] | Potency [11] | Potency [12] | Potency [13] | Potency [14] | Potency [15] | Potency [16] | Potency [17] | max response [19] 1.61% | activation [20] -0.26%
0.883%: max response [18]

c1ccc(COCc2ccccc2)cc1
-0.558%: max response [18]
inactive: Potency [1] > 92 µM | Potency [2] | Potency [3] | Potency [4] | Potency [5] | Potency [6] | Potency [7] | Potency [8] | Potency [9] | Potency [10] | Potency [11] | Potency [12] | Potency [13] | Potency [14] | Potency [15] | Potency [16] | Potency [17] | max response [19] -1.13% | activation [20] -0.601%

Nc1ccc(-c2ccc(N)c(O)c2)cc1O
-41.6%: max response [18]
inactive: Potency [1] > 92 µM | Potency [2] | Potency [3] | Potency [4] | Potency [7] | Potency [8] | Potency [9] | Potency [11] | Potency [12] | Potency [14] | Potency [17] | max response [19] -12% | activation [20] -0.254%

C=CC(=O)OCCCCCCOC(=O)C=C
3.39% and -7.34%: max response [18]
active: Potency [3] 39.8 µM | Potency [4] 39.8 µM | Potency [5] 39.8 µM | Potency [6] 39.8 µM | Potency [7] 39.8 µM | Potency [8] 50.1 µM | Potency [9] 50.1 µM | Potency [10] 39.8 µM | Potency [11] 50.1 µM | Potency [12] 39.8 µM | Potency [13] 39.8 µM | Potency [14] 39.8 µM | Potency [15] 39.8 µM | Potency [16] 31.6 µM | Potency [17] 39.8 µM
inactive: Potency [1] > 92 µM | max response [19] -43.4% and 3.26% | activation [20] -0.448% and 0.963%

O=Nc1ccc(Nc2ccccc2)cc1
inactive: Potency [1] > 92 µM | Potency [2]

Cc1c(C(=O)O)c(O)cc2c1C(=O)c1c(O)c([C@H]3O[C@H](CO)[C@@H](O)[C@H](O)[C@H]3O)c(O)c(O)c1C2=O
-15.8%: max response [18]
inactive: Potency [9] | Potency [14] | max response [19] 21% | activation [20] -4.11%

Oc1cc2c(cc1O)[C@H]1c3ccc(O)c(O)c3OC[C@@]1(O)C2
active: Potency [3] 39.8 µM | Potency [4] 31.6 µM | Potency [5] 31.6 µM | Potency [6] 31.6 µM | Potency [7] 50.1 µM | Potency [8] 50.1 µM | Potency [9] 39.8 µM | Potency [10] 25.1 µM | Potency [11] 39.8 µM | Potency [12] 39.8 µM | Potency [13] 31.6 µM | Potency [14] 39.8 µM | Potency [15] 31.6 µM | Potency [16] 25.1 µM | Potency [17] 50.1 µM
inactive: max response [19] -15.2% | activation [20] -1.85%
-1.27%: max response [18]

C/C=C/C=C/C=O
inactive: Potency [1] > 92 µM | Potency [2] | Potency [17] | activation [20] 0.0819%
active: Potency [4] 39.8 µM | Potency [5] 31.6 µM | Potency [6] 39.8 µM | Potency [7] 50.1 µM | Potency [10] 31.6 µM | Potency [11] 39.8 µM | Potency [12] 50.1 µM | Potency [13] 39.8 µM | Potency [14] 31.6 µM | Potency [15] 25.1 µM | Potency [16] 25.1 µM
